Holding throughout (assay): log2 fold change, soluble protein after heating vs DMSO (PISA); higher = thermal stabilisation; K562 lysate, 10 uM; active = over 0.2 and 3.5 SD of the protein, either way, in both replicates (recomputed)
Compound in one assay: CN1CC[C@H](c2c(O)cc(O)c3c(=O)cc(-c4ccccc4Cl)oc23)[C@H](O)C1 [alvocidib]
The essentials: (§1)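 Dounce homogenisation of K562 pellets in PBS pH 7.4 with 1 mM MgCl2 produced a crude extract, used at 1 mg/mL protein. Exposure to 10 μM compound lasted 30 min, and aliquots were then heated for 3 min across 48°C-58°C, pooled and brought to 0.5% NP-40 at 4°C. The supernatant after 21,000xg for 90 min was quantified by TMTpro 16plex LC-MS/MS with channel sums equalised. Duplicate values are given as log-two fold change in thermal stability relative to solvent controls.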

Compound in another assay: CN1CCc2c(c3ccccc3n2Cc2ccc(C(=O)NO)cc2)C1 [Tubastatin A]
An outline of the steps:
as §1

Compound in assay [1]: CNC(=O)C1=CC=CC=C1NC2=NC(=NC=C2Cl)NC3=C(C=C(C=C3)N4CCOCC4)OC
An outline of the steps:
as §1

Compound in the next assay: CNC(=O)c1ccc(Nc2ncc(C(F)(F)F)c(NCc3nccnc3N(C)S(C)(=O)=O)n2)cc1 [defactinib]
An outline of the steps:
as §1

Compound in assay [2]: CNc1nc(-c2ccc3c(N)n[nH]c3c2)cc(N2C[C@@H](C(=O)NC3CCCCC3)CC[C@H]2C)n1
The essentials: as §1

Compound in a further assay: COC(=O)N[C@@H](C)CNc1nccc(-c2cn(C(C)C)nc2-c2cc(Cl)cc(NS(C)(=O)=O)c2F)n1 [encorafenib]
An outline of the steps:
as §1

Compound in assay [3]: COC(=O)[C@H](CCSC)NC(=O)C1=C(C=C(C=C1)NC[C@H](CS)N)C2=CC=CC=C2
An outline of the steps: as §1

Compound in a further assay: COc1cc(Nc2ncc3c(n2)-c2ccc(Cl)cc2C(c2c(F)cccc2OC)=NC3)ccc1C(=O)O [alisertib]
An outline of the steps: as §1

Compound in assay [4]: COc1cc2nc(-c3cc(F)ccc3O)nc(N[C@@H]3CNC[C@H]3C(C)(C)O)c2cc1OC
The essentials:
as §1

Compound in a further assay: COc1cc2ncnc(Nc3ccc(F)c(Cl)c3)c2cc1OCCCN1CCOCC1 [gefitinib]
An outline of the steps: as §1

The full data set covers some 8,800 targets. This sample favours those with a hit. About 0.5% of all pairs of compound and target were hits. A number with no mark means an inactive call.

Sequence of UniProt Q9H2P9 (Q9H2P9 whole entry, looked up): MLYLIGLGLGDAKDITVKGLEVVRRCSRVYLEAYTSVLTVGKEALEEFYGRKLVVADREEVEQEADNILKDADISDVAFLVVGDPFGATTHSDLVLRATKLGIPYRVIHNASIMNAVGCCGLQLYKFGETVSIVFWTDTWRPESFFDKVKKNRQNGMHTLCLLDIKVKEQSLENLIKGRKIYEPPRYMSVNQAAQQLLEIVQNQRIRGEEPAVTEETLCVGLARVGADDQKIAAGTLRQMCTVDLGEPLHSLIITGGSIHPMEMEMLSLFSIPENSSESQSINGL
Sequence of UniProt A8TX70 (A8TX70 whole entry, looked up): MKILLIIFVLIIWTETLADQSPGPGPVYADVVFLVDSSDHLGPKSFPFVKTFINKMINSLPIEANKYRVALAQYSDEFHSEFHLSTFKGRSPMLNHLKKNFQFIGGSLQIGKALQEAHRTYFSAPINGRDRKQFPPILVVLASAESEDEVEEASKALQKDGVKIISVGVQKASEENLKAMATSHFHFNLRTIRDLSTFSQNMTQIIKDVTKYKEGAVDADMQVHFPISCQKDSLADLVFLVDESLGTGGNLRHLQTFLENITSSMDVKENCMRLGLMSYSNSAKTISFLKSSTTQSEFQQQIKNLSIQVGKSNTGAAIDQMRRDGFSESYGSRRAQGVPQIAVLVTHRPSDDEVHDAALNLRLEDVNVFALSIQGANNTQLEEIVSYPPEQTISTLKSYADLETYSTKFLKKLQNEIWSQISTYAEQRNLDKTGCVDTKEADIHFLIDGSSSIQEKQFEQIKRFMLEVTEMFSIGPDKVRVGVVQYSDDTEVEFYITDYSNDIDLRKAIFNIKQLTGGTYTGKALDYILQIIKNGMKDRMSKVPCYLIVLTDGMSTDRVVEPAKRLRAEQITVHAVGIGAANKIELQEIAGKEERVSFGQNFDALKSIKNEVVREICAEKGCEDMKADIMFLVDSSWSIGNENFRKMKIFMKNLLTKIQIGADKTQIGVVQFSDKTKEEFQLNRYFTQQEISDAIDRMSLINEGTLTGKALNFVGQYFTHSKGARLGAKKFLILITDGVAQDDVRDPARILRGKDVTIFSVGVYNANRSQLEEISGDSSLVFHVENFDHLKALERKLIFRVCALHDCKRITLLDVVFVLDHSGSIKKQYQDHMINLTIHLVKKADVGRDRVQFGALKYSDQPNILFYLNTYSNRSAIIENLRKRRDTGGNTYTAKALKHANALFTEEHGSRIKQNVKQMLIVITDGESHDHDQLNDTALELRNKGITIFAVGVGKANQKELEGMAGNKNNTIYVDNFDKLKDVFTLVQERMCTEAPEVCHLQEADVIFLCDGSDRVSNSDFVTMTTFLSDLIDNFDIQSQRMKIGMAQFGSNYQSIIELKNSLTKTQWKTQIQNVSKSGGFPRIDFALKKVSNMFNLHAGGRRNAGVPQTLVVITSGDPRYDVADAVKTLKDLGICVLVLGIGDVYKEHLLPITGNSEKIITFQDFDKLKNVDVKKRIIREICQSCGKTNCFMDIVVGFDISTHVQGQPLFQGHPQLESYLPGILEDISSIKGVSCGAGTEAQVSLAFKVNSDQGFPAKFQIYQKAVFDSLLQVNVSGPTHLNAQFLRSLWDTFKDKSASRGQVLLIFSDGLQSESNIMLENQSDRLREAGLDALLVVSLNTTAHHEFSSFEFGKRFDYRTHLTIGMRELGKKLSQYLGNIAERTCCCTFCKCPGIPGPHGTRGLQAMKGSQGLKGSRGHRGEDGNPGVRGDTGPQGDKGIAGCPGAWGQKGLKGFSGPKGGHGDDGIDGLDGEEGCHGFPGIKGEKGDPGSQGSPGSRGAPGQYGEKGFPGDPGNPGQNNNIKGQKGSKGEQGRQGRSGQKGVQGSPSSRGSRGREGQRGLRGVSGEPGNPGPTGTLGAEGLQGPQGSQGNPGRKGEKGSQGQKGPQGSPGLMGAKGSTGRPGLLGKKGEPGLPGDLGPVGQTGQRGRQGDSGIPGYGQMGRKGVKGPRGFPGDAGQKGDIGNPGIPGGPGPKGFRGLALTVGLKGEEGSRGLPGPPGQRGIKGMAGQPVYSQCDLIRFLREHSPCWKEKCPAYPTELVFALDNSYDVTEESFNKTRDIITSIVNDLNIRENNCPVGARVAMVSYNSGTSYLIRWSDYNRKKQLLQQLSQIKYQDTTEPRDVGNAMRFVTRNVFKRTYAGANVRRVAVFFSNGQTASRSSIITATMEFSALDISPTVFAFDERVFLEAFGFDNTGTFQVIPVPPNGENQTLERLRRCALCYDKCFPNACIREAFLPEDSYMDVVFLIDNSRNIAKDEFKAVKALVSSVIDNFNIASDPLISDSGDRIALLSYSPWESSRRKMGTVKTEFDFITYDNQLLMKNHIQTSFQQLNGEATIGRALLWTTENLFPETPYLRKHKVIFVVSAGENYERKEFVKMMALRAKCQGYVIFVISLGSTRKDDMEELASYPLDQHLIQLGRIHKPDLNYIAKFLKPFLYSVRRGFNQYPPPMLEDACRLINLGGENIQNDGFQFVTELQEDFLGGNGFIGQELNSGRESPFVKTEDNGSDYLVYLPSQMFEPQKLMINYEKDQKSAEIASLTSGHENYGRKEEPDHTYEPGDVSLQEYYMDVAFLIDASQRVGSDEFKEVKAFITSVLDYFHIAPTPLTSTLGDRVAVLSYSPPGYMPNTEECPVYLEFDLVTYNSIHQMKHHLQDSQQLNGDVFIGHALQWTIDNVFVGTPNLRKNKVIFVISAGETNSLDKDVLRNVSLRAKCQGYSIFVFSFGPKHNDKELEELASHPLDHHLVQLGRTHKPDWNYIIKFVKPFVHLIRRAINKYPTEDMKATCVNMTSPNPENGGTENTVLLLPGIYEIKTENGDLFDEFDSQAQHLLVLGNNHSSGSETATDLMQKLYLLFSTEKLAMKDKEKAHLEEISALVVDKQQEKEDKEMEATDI
Sequence of UniProt Q13948 (Q13948 whole entry, looked up): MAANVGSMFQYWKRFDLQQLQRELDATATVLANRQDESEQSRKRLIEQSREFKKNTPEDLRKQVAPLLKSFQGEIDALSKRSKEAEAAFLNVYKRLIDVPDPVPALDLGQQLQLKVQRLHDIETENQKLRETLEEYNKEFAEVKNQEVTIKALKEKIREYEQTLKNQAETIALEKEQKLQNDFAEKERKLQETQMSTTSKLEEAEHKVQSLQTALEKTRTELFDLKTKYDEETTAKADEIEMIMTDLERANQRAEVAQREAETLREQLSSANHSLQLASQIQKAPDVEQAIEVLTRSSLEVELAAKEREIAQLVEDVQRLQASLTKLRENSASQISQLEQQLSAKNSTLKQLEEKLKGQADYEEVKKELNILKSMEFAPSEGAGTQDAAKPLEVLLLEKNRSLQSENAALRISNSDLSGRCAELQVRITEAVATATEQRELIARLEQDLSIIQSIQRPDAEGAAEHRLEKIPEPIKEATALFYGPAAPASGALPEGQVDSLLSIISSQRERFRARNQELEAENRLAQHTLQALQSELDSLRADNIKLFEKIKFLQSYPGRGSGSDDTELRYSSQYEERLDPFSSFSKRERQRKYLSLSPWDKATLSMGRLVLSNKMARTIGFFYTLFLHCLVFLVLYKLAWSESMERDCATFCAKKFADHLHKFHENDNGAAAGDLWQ
Sequence of UniProt Q9BQ75 (Q9BQ75 whole entry, looked up): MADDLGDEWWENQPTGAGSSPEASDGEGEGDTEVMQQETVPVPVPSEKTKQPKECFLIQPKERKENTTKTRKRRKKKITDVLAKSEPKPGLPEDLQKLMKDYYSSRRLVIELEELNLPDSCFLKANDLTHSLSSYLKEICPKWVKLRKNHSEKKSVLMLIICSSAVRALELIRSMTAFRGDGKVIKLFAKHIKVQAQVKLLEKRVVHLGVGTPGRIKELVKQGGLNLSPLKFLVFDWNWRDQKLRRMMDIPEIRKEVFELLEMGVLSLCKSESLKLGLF
Sequence of UniProt Q92796 (Q92796 whole entry, looked up): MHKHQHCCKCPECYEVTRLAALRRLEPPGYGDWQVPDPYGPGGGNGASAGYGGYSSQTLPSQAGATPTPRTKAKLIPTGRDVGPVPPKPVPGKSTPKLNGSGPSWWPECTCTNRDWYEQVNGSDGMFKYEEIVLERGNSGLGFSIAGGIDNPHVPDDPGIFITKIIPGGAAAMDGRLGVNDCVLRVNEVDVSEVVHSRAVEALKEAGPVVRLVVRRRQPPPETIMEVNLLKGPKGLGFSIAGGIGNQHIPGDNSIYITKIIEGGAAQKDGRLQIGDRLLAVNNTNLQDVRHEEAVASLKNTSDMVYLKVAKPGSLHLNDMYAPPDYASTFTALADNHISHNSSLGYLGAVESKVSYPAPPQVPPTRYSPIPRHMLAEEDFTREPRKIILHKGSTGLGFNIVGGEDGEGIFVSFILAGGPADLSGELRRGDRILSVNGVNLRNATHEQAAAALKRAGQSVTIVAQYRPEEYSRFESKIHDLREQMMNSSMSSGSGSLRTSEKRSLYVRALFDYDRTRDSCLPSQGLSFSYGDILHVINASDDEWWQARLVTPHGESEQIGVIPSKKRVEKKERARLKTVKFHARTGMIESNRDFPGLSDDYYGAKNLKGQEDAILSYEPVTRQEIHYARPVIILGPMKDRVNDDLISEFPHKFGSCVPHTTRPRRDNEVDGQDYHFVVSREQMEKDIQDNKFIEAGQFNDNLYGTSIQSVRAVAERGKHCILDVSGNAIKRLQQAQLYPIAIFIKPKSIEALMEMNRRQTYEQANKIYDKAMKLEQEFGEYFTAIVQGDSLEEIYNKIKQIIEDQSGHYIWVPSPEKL
Sequence of UniProt P49674 (P49674 whole entry, looked up): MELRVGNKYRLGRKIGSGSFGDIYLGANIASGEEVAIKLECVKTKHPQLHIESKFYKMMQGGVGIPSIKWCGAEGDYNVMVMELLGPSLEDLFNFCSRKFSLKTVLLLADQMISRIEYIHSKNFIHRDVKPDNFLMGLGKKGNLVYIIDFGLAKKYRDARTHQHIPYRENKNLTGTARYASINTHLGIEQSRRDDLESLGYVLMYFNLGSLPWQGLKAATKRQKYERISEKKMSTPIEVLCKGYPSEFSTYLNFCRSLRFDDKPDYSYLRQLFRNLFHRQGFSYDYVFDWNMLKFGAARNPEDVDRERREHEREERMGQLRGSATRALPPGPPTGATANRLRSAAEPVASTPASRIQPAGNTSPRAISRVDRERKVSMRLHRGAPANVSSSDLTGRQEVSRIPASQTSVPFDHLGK

CSNK1E (UniProt P49674): the log2 fold change is 0.021 with alvocidib; -0.159 in the assay with Tubastatin A; 0.129 in [1]; -0.017 with defactinib; 0.093 in assay [2]; -0.032 with encorafenib. For the same target, the log2 fold change in [3] is 0.028; with alisertib, -0.034; in [4], 0.048; with gefitinib it was 0.012.
For the target CHURC1 isoform 2 (UniProt Q8WUH1), the log2 fold change was 0.002 in the assay with alvocidib; 0.002 in the assay with Tubastatin A; 0 in [1]; 0.051 with defactinib; 0.024 in assay [2]; -0.068 in the assay with encorafenib. Also, the log2 fold change is -0.005 in assay [3], 0.013 with alisertib, -0.145 in [4] and -0.025 with gefitinib.
With CTNND1 isoform 3 (UniProt O60716), the log2 fold change is -0.02 with alvocidib; -0.159 with Tubastatin A; 0.019 in assay [1]; 0.045 with defactinib; -0.04 in [2]; 0.013 with encorafenib. In addition, the log2 fold change in assay [3] is 0.174; with alisertib it was 0.026; in assay [4], 0.006; with gefitinib, -0.023.
On to DCP1A (UniProt Q9NPI6), for which the log2 fold change was -0.002 in the assay with alvocidib; 0 in the assay with Tubastatin A; 0.003 in assay [1]; 0.033 with defactinib; 0 in [2]; 0.006 in the assay with encorafenib. In addition, the log2 fold change in [3] was -0.046; with alisertib, -0.074; in assay [4], 0.026; with gefitinib, 0.022.
Regarding CNOT6L (UniProt Q96LI5), the log2 fold change is -0.091 with alvocidib; 0.022 in the assay with Tubastatin A; 0.022 in assay [1]; 0.046 with defactinib; 0.013 in assay [2]; 0.036 with encorafenib. The log2 fold change in assay [3] is 0.066; in the assay with alisertib, -0.005; in assay [4], 0.037; with gefitinib, -0.033.
Take COL6A5 (UniProt A8TX70): the log2 fold change is -0.544 in the assay with alvocidib; 0.029 with Tubastatin A; -0.048 in [1]; -0.111 with defactinib; 0.256 in [2]; -0.088 in the assay with encorafenib. The log2 fold change in assay [3] was 0.1; with alisertib, -0.038; in assay [4], 0.07; in the assay with gefitinib, -0.034.
As for DARS (UniProt P14868), the log2 fold change with alvocidib is 0.012; in the assay with Tubastatin A it was -0.119; in assay [1], -0.012; with defactinib, 0.012; in assay [2], -0.061; in the assay with encorafenib, 0.028. Moreover, the log2 fold change in assay [3] was 0.049; in the assay with alisertib it was 0.038; in [4] it was 0.003; with gefitinib, -0.014.
Regarding CLCN3 isoform 2 (UniProt P51790), the log2 fold change with alvocidib was -0.02; with Tubastatin A, 0.02; in assay [1], 0.024; with defactinib, -0.015; in assay [2], 0.033; with encorafenib, 0.041. Further, the log2 fold change in assay [3] was 0.022; in the assay with alisertib, -0.007; in [4], -0.002; with gefitinib it was 0.005.
Regarding DPH5 isoform 5 (UniProt Q9H2P9), the log2 fold change in the assay with alvocidib was -0.012; with Tubastatin A, 0.02; in [1] it was 0.119; with defactinib, -0.002; in assay [2], 0.02; in the assay with encorafenib it was -0.044. The log2 fold change is -0.024 in assay [3], -0.045 with alisertib, -0.018 in assay [4] and 0.04 with gefitinib.
As to CPT1A (UniProt P50416), the log2 fold change with alvocidib is 0.407 (active); in the assay with Tubastatin A, 0.261; in assay [1], 0.004; with defactinib it was -0.053; in assay [2], 0.113; with encorafenib, 0.036. The log2 fold change is 0.078 in assay [3], -0.014 with alisertib, -0.051 in assay [4] and 0.031 in the assay with gefitinib.
Regarding CMSS1 (UniProt Q9BQ75), the log2 fold change with alvocidib is 0.013; with Tubastatin A, -0.036; in assay [1], -0.02; with defactinib, -0.009; in assay [2] it was -0.032; with encorafenib, 0.015. For the same target, the log2 fold change in assay [3] was 0.024; with alisertib, 0.02; in assay [4] it was 0.004; with gefitinib it was 0.025.
For DLG3 isoform 2 (UniProt Q92796), the log2 fold change in the assay with alvocidib was -0.136; with Tubastatin A, 0; in assay [1] it was -0.026; with defactinib, 0.053; in assay [2] it was -0.01; with encorafenib it was -0.089. The log2 fold change in [3] is -0.082; in the assay with alisertib it was 0.069; in [4] it was -0.055; in the assay with gefitinib, -0.131.
Turning to CSTF2 (UniProt P33240), the log2 fold change is -0.023 in the assay with alvocidib; 0.011 with Tubastatin A; 0.014 in assay [1]; -0.016 with defactinib; 0.024 in assay [2]; -0.009 with encorafenib. The log2 fold change in [3] was -0.099; in the assay with alisertib, 0.03; in [4] it was 0.011; in the assay with gefitinib, 0.008.
As for CUL1 (UniProt Q13616), the log2 fold change with alvocidib was -0.008; with Tubastatin A it was 0.008; in assay [1], 0.001; in the assay with defactinib, -0.019; in assay [2] it was 0.013; with encorafenib, 0. Further, the log2 fold change in assay [3] was -0.042; with alisertib it was -0.01; in [4], 0.011; with gefitinib, -0.038.
In the case of CUX1 isoform 2 (UniProt Q13948), the log2 fold change is -0.035 in the assay with alvocidib; 0.016 in the assay with Tubastatin A; 0.033 in assay [1]; 0.085 in the assay with defactinib; -0.028 in assay [2]; 0.067 in the assay with encorafenib. Also, the log2 fold change is -0.022 in [3] and 0.071 in [4].
